The sample as a whole holds a higher share of hits than the screen did.
Pf Dd2 growth: qHTS Primary assay for Inhibitors of Plasmodium falciparum Dd2 growth in vitro | hit rate 4.3% among 120,000 | Potency, µM (titrated, usually from 28.9 µM), hits mostly inhibitors | AID 1347417, 2020 | P. falciparum Dd2 growth, SYBR Green, 72 h; active = well fitted inhibition curve with a large enough effect; also: nearly all actives have a fitted effect of over 65% in size
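Infected erythrocytes (Dd2, 0.3% parasitemia, 2.5% hematocrit final) are added to compound in RPMI-1640/Albumax II medium, grown 72 h at 37C in low oxygen, then lysed with saponin/Triton-X containing SYBR Green and read by fluorescence.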
Hits are given with their value; i = inactive; [ ] = dose if it differs, or a comment.

SMILES	Pf Dd2 growth
COc1ccc(OC)c(CCNC(=O)c2csc3c2CCCCC3)c1	i
O=C(c1ccccc1)N1CCCC2(C1)Nc1cccnc1NC2=NC1CCCC1 (stereo not given)	i[5.79 µM]
COCCOc1ccnc(-c2noc([C@@H]3CCCN3CC3CC3)n2)c1	i
Cc1ccc(CN2C(=O)[C@@H]3C[C@@H](O)CN3C3(CN(Cc4ccc(F)cc4)C3)C2=O)o1	14.1µM
Cc1ccccc1S(=O)(=O)N(C)CC1CCOC1 (stereo not given)	i
CCOc1ccc(N(CC)S(=O)(=O)N2CCCC(C(=O)NCCc3ccc(OC)cc3)C2)cc1 (stereo not given)	i
CCc1ccc(CNC(=O)c2cc(-c3ccc(Br)s3)nc3ccccc23)cc1	i
COc1ccccc1CNC(=O)c1cc2c(-c3ccc(Cl)cc3)nn(C)c2s1	i
CCOc1ccc2c(n1)CCN(C(=O)C1(c3ccccc3)CC1)C2	10µM
CCN1CCN(CCNC(=O)[C@H]2CCC[C@H]2NC(=O)c2ccc(OC)cc2)CC1	i
CN1CC2(CCN(C(=O)Nc3ccccc3)CC2)CC1C(=O)N1CCOCC1 (stereo not given)	i
CN(CC1CCN(CCc2cccc(F)c2)CC1)C(=O)[C@@H](N)Cc1cnc[nH]1	i
O=C(NCCc1ccc(Cl)cc1)c1nc(-c2ccc(Cl)cc2Cl)c2ccccn12	i
COc1ccccc1NC(=O)Nc1ccc(=O)n2c1[C@@H]1C[C@@H](CN(C3CCN(C)CC3)C1)C2	i
CC(C)(C)c1cc(C[C@@H]2CC[C@H](O)[C@@H](CN(CC3CC3)CC3CC3)O2)no1	4.5µM
CCCn1c2ccccc2c2cnn(CC(=O)N3CCC(C)CC3)c(=O)c21	i
COc1ccc(Cl)cc1NC(=O)CCC1CCCN(C(=O)CCc2scnc2C)C1 (stereo not given)	i
COc1ccc(-c2csc3nc(-c4ccc(Cl)cc4)oc(=O)c23)cc1	i
O=C(Cn1c(-c2cccs2)cc2cc(F)ccc21)NCCCN1CCN(c2ccc(F)cc2)CC1	6.31µM
O=C1CCN(S(=O)(=O)c2ccccc2)CCCN(C(=O)c2cc3ccccc3[nH]2)CCN1	i
CC(C)N[C@@H]1CC[C@@H]1NC(=O)c1ccccc1OC(F)(F)C(F)F	7.94µM
COc1ccccc1CC(=O)N1CCCc2ncc(C(=O)Nc3cccc(Cl)c3)cc21	2.51µM
COc1ccc(-c2cc(CC3(NCc4ccco4)COC3)no2)cc1	i
O=C1NCN(Cc2ccc(Cl)cc2)C12CCN(Cc1ccccn1)CC2	i
COc1cccc(NC(=O)Nc2cccc(-c3cn4cccnc4n3)c2)c1	i
SMILES	Pf Dd2 growth
CC(C)c1noc(CC2CCN(C(=O)c3ccsc3)CC2)n1	i
Cc1ccc(NC(=O)Nc2nnc(N3CCCC3)s2)cc1	i
CC1(c2ccccc2)N(Cc2ccccc2C#N)C(=O)OC12CCN(C(=O)c1ccc(F)cc1)CC2 (stereo not given)	i
Cc1cccc(N2CCN(S(=O)(=O)c3c(C)nc4scc(C)n4c3=O)CC2C)c1 (stereo not given)	i[0.594 µM]
CCN1CCN(CCNC(=O)c2cc(-c3ccc(C)cc3)cn2C)CC1	i
CCOc1ccccc1CNC(=O)c1cccc2c1CCN2C(=O)CC	10µM
CCOC(=O)c1ccc(Nc2nc(N)c3cc(OC)c(OC)cc3n2)cc1	1.26µM
O=C(Cc1ccc2c(c1)OCO2)N[C@H]1[C@@H]2CCO[C@@H]2[C@@H]1C1CCCC1	i
Fc1ccc(Nc2nc3ccccc3n3cnnc23)c(F)c1	i
O=C1NCCCCCCN(C(=O)c2ccoc2)[C@H]2CCC[C@@H]12	i
O=S(=O)(c1cccnc1)N1CCCCC1CCN1CCOCC1 (stereo not given)	i
COc1ccc(CNC(=O)CN(c2cc(C(F)(F)F)ccc2Cl)S(C)(=O)=O)cc1	i
CCCC1=Nc2cc(C(=O)NCCc3ccc(OC)c(OC)c3)ccc2Sc2ccc(C)cc21	10µM
Cc1ccc(Cn2cc(-c3ccncc3)cc2C(=O)O)cc1	i
O=C(NC1CC(=O)N(c2cccc(F)c2)C1)c1ccc(S(=O)(=O)N2CCCC2)cc1 (stereo not given)	i
Cc1ccc(-c2cn3c(n2)N(C(=O)c2cnn4cccnc24)CCC3)cc1	i
O=C(C1CCC1)N1CCN(C(=O)N2CC3CC(C2)[C@H]2CCCC(=O)N2C3)CC1 (stereo not given in full)	i
COc1ccc(-n2cccn2)c(C2CC(=O)Nc3c2c(C(C)C)nn3C)c1 (stereo not given)	i
CN(C(=O)Nc1cn(C)c(=O)c2ccccc12)c1ccccc1	i
CCCCN(C)CCCNC(=O)Cn1ncc2c3ccccc3n(Cc3cccc(Cl)c3)c2c1=O	5.6µM
Cc1ccc(N2CC(NC(=O)CCc3ccccc3)CC2=O)cc1C (stereo not given)	i
Cc1ccc(S(=O)(=O)N2CCCc3cc(NS(=O)(=O)c4ccccc4)ccc32)cc1	i
COc1cc(CN2CCC3(CC2)CN(c2ccncn2)CC3CO)ccc1F (stereo not given)	i
COCCOC1CCOC2(CCN(C(=O)C3(c4ccccc4)CC3)CC2)C1 (stereo not given)	i
CCc1ccccc1NC(c1nnc(-c2cccc(F)c2)o1)c1ccc(F)cc1Cl (stereo not given)	13µM
SMILES	Pf Dd2 growth
COc1ccc(OC)c(NC(=O)Cn2ccc3ccccc3c2=O)c1	i
Cc1cccc(CNC(=O)c2oc3c(c2C)-c2nn(Cc4ccccc4Cl)cc2CC3)c1	i
Cc1nonc1C(=O)N1CCc2ncnc(NCc3ccon3)c2CC1	i
CCOc1ccccc1N1CC(c2nc3ccccc3n2CCCOc2ccccc2)CC1=O (stereo not given)	i
COc1ccc(CN(C(=O)c2ccco2)c2ccc(CC(=O)NC(C)C)cc2)cc1	i
COCc1nc(CCNC(=O)NCC(C)C)no1	i
CC1(C)[C@H]2CC[C@@H](CNC(=O)c3cccnc3)[C@@H]1C2	i
CN(C)c1nc2c(c(=O)[nH]1)CCN(Cc1ccccc1)CC2	i[5.79 µM]
CCOC(=O)C1(Cc2ccccc2)CCNCC1	5.6µM
O=C(c1ccoc1)N1CCC(c2n[nH]c(=O)n2-c2ccccc2)CC1	i
CC(C)(C)c1cnc([C@@H]2COCCN2Cc2ccccc2O)[nH]1	2µM
O=C(c1ccc(Cl)s1)N1CCc2nn(Cc3ccccc3)c(=O)n2CC1	i
COc1ccccc1Cn1cc(C(=O)c2ccccc2)c(=O)c2cc(OC)c(OC)cc21	2.5µM
CS(=O)(=O)N1CC2(CCN(CC3CC3)C2)Cc2ccccc21 (stereo not given)	i
CC(C)CN(Cc1nnc2cc(-c3nc(-c4ccccc4)no3)ccn12)CC(C)C	i
Cn1nc(C(=O)N2CC(c3nnc(-c4ccncc4)o3)C3(CCOCC3)C2)c2ccccc21 (stereo not given)	i
COc1ccc(CCNC(=O)C(=O)NCC(c2ccc3c(c2)OCO3)N2CCOCC2)cc1OC (stereo not given)	i
